Compound activity as filed in PubChem.
A selection follows.
aSyn UTR act: Activators via SNCA 5'UTR binding, MLPCN | alpha-synuclein 5'UTR reporter, activators screen | activity score, % (tested at 7.5 µM), hits read low | hit rate 7.1% among 300,000 | AID 1814; in the data active = activity score below about -60%
Hits are given with their value; . = inactive.

SMILES | aSyn UTR act
CCN1/C(=C\C=C\C2=[N+](CC)c3ccccc3C2(C)C)C(C)(C)c2ccccc21 | .
O=c1c2ccccc2nc(Cc2ccccc2)n1-c1ccccc1 | -83.9
O=c1nc(/C=C/c2ccc(Cl)cc2Cl)cc(C(F)(F)F)[nH]1 | -63.6
Cc1ccc(-n2c(C)nc3cc(Cl)ccc3c2=O)nc1 | -116.5
CC1CCN(CC(=O)c2ccc3c(c2)OCCO3)CC1 | -77.5
Cc1nc2ccccc2c(=O)n1-c1ccc(Br)cn1 | -176.1
CN(C)C(=O)Oc1cccc(-c2cn3cc(Cl)ccc3n2)c1 | -82.3
Cc1ccc(-c2cc(-c3ccc(C)cc3)[n+](-c3ccccc3)c(-c3ccc(C)cc3)c2)cc1 | .
CN(C)C(=O)Oc1ccc(-c2cn3cc(C(F)(F)F)ccc3n2)cc1 | -85.7
C/C(=N\N1CCCCC1)c1c(O)[nH]c(=O)[nH]c1=O | .
COC(=O)c1nc(-c2ccc3c(n2)C(=O)C(N)=C(OC)C3=O)c(N)c(-c2ccc(OC)c(OC)c2O)c1C | .
Cc1ccc(-c2nn(Cc3ccccc3)cc2C=O)cc1 | -138.0
CC1CCN(CC(=O)c2ccccc2Cl)CC1 | -133.6
Cc1cc(C(=O)Nc2ccc3c(c2)OCCO3)nn1C(C)(C)C | -136.2
C/C=C(\C)C(=O)N[C@@H](c1ccccc1)[C@@H](O)C(=O)O[C@H]1C[C@@]2(O)[C@@H](OC(=O)c3ccccc3)C3[C@](C)(C(=O)[C@H](O)C(=C1C)C2(C)C)[C@@H](O)C[C@H]1OC[C@@]31OC(C)=O (some centres not stated) | .
CC[n+]1c(/C=C/C=C/c2ccc(N(C)C)cc2)sc2ccccc21 | .
CCN1C(=O)C(=Cc2ccc(C)s2)C(=O)N(CC)C1=S | -157.6
COc1ccc(CNCCc2c(C)[nH]c3ccc(OC(F)(F)F)cc23)c(OC)c1 | .
CCC(=O)c1ccc(OC(=O)N(C)c2ccccc2)cc1 | -118.1
Nc1c2c(nc3sc4c(c13)CCCCC4)CCCC2 | -138.8
O=C(c1cc2c(s1)-c1ccccc1OC2)N1CCC2(CC1)OCCO2 | -129.2
c1ccc(CN2CCc3nc4ccccc4cc3C2)cc1 | -170.9
Cn1cnc([N+](=O)[O-])c1Sc1ccc([N+](=O)[O-])cc1 | -66.0
N#CSCC(=O)N1c2ccccc2CCc2ccccc21 | -84.0
CC12CC[C@H]3[C@@H](CCC4(O)C[C@H](O)CCC34/C=N/NC(=O)c3ccccc3F)C1(O)CCC2C1=CC(=O)OC1 (some centres not stated) | .
SMILES | aSyn UTR act
COc1ccc(-c2cc(=NCCC(=O)O)c3cc(C)ccc3o2)cc1 | -121.1
C[C@H]1C[C@@H](C)C(=O)[C@@H]([C@H](O)CC2CC(=O)NC(=O)C2)C1 | .
CN(C)c1ccc(/C=C2/C(=N\O)C3CCN2CC3)cc1 | -132.8
CC(C)c1ccc(N2C(=O)NC(=O)/C(=C\C=C\c3ccco3)C2=O)cc1 | -70.1
Nc1cc2nc3ccccc3nc2cc1N | -64.1
Cc1ccc(N2C(=O)NC(=O)/C(=C/c3cnn(-c4ccc(C)cc4)c3)C2=O)cc1 | -72.4
COc1cc(/C=C/C(=O)c2c(O)n(CCc3ccccc3)c(=O)[nH]c2=O)ccc1O | -69.4
CCCCCCn1c(=O)c(C(=O)Nc2cnccn2)c(O)c2ccccc21 | .
O=C1Nc2ccccc2/C1=C/c1nc2ccccc2c(=O)n1-c1ccc(O)cc1 | -76.7
Cc1ccc(-c2cc(-c3ccc(C)cc3)[n+](-c3ccc(C(=O)[O-])cc3)c(-c3ccc(C)cc3)c2)cc1 | .
C[C@]12C=CC(=O)C=C1C=C[C@@H]1C2CC[C@]2(C)C(=O)CCC12 (some centres not stated) | -119.6
CCN1C(=O)C(=C2C=C(C)OC(C)=C2)C(=O)N(CC)C1=S | -74.6
CCOc1cccc(CNCCc2c(C)[nH]c3ccc(OC(F)(F)F)cc23)c1O | .
